In PubChem BioAssay (NCI):
This is part of a sample that, as a whole, favours compounds with a hit. Of some 79,000 tested, about 15% had one in any assay. Unmarked numbers belong to inactive results. Activity calls are given as the source filed them. Rule as the data show it: active = growth inhibition above about 70%; inactive = the rest. Where a SMILES comes first, the peptide text is derived from it. [ ]: non-standard residue; d: D form. The star is where a group is joined. Cbz = O=C(OCc1ccccc1)*; Aib = CC(C)(N)C(=O)O

Tests used:
[1] = NCI Yeast Anticancer Drug Screen. Data for the rad50 strain (AID 155);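 also: 0% = growth of vehicle-only cultures of the same strain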; details: S. cerevisiae rad50 strain growth inhibition; at 50.0 µM; hits give high values
Procedure, shortened: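 Readout: growth inhibition relative to vehicle-treated cultures. Compound exposure was carried out in a genetically defined yeast strain deficient in DNA damage repair.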

[2] = NCI Yeast Anticancer Drug Screen. Data for the mec2-1 strain (AID 157); details: S. cerevisiae mec2-1 strain, at 50.0 µM, hits give high values
Procedure, shortened: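 mec2-1 yeast strain, carrying an alteration in DNA damage repair or cell cycle control, was exposed to compounds; growth inhibition was measured relative to vehicle-treated controls.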

[3] = NCI Yeast Anticancer Drug Screen. Data for the sgs1 mgt1 strain (AID 161);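 also: 0% = growth of cultures given vehicle only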; details: S. cerevisiae sgs1 mgt1 strain, at 50.0 µM, hits give high values
Procedure, shortened: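 Yeast cells carrying a defined DNA-repair defect were exposed to test compounds. Growth inhibition was measured relative to vehicle-treated controls.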

[4] = NCI Yeast Anticancer Drug Screen. Data for the cln2 rad14 strain (AID 165);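 also: 0% = growth equal to vehicle treated cultures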; details: S. cerevisiae cln2 rad14 strain, at 50.0 µM, hits give high values
Procedure, shortened: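 Yeast carrying cln2 and rad14 alterations (cell cycle control and DNA damage repair) were exposed to compounds. Growth inhibition was measured against vehicle-treated controls.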

[5] = NCI Yeast Anticancer Drug Screen. Data for the bub3 strain (AID 167); details: S. cerevisiae bub3 mutant strain, at 50.0 µM, hits give high values
Procedure, shortened: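 Readout: yeast growth inhibition, expressed relative to vehicle-only wells. The test organism is a mutant strain from a panel with lesions in DNA repair or checkpoint genes.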

[6] = NCI Yeast Anticancer Drug Screen. Data for the mlh1 rad18 strain (AID 175); details: S. cerevisiae mlh1 rad18 strain growth inhibition; at 50.0 µM; hits give high values
Procedure, shortened: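 Growth inhibition of the yeast strain was measured after compound exposure and expressed relative to vehicle-treated controls. The strain carries defined defects in DNA damage repair.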

Structure (SMILES) | growth inhibition [1] | growth inhibition [2] | growth inhibition [3] | growth inhibition [4] | growth inhibition [5] | growth inhibition [6]
O=C1OC(=O)C2CCC12 (stereo unspecified) | 14% | -9.5% | 3.5% | 2.5% | 12.5% | 17.6%
Cc1cccc(/C=C(\C#N)C(=O)c2ccccc2)c1 | -10.6% | 15.3% | -13.6% | 5.75% | -5.25% | 21.2%
CCC/C=N/NC(=O)c1ccc(OC)cc1 | -2.45% | -15.8% | -6.85% | -46.9% | 5.85% | -4.7%
N#Cc1ccccc1/C=N/O | 0.15% | -6.55% | -8.75% | 0.95% | -18.4% | -14.1%
CC(=O)CC(=O)Nc1ccccc1C | -5.2% | 5.95% | 2.4% | -27.4% | -11.2% | -22.7%
CCOC(=O)/C(C#N)=C/c1ccc(O)c(OC)c1 | 30.4% | -8.5% | 4.95% | 14.5% | 12.6% | 23.3%
CCOC(=O)c1ccc(NC(=S)NCc2cccnc2)cc1 | 11.6% | -3.25% | 24.6% | 4.95% | 22.2% | -6.7%
CC1(C)CC(=O)C(C=NC(=O)c2ccncc2)=C(O)C1 | -25.1% | 19.7% | -3.55% | -3.8% | 14.9% | -40.4%
COC1=C(N)C(=O)c2nc(-c3nc(C(=O)O)c(C)c(Br)c3N)ccc2C1=O | 89.3% (active) | 92.2% (active) | 84.9% (active) | 89.2% (active) | 80.5% (active) | 92.7% (active)
Nc1cc(Cl)cc2cc(Cl)cnc12 | 54.2% | 54.8% | 25.4% | 29.1% | 47.4% | 39.5%
Cc1ccc(S(=O)(=O)N/N=C2/CCCOC2)cc1 | 16.1% | 4.15% | 59.6% | 32.5% | 24.2% | 38%
C1CCC2C3CCC(O3)C2C1 (stereo unspecified) | -4.2% | 1.05% | 5.4% | -33.7% | -39.1% | 2.35%
Oc1ccccc1C1SCSCS1 | 14.8% | 12.9% | 14.1% | -3.3% | -10.4% | 5.85%
CN(CCc1ccccn1)/[N+]([O-])=N/O (tested in a mixture with another compound) | -30.8% | -36.9% | 4.15% | 11.2% | -3.35% | -4.65%
Cc1cc([N+](=O)[O-])ccc1N=NC(=O)NNc1ccc([N+](=O)[O-])cc1C | -0.45% | 5.1% | 8.35% | -33.1% | 4.15% | 23.2%
CC(C)(NC(=O)C(C)(C)NC(=O)OCc1ccccc1)C(=O)O (Cbz-[Aib]-[Aib]-OH) | 6.05% | -3.6% | 3.9% | 14.1% | 0.25% | -64.5%
N#CC(=Nc1cc(Cl)cc(Cl)c1)C1=C(O)c2ccccc2C1=O | 5.75% | 0.6% | 30.1% | 14.1% | 35.9% | 11%
Cn1nc(-c2ccccc2)c(N=[N+]=[N-])cc1=O | -18.1% | 14.6% | -41.3% | -11.9% | -10.9% | -34.6%
COc1cc(C2c3cc4c(cc3OC(NCCc3ccccc3)C2C)OCO4)cc(OC)c1OC (stereo unspecified) | -15.8% | -41.4% | -0.3% | -25.4% | 0.6% | 11.4%
N#Cc1c(C#N)c(-c2cccc([N+](=O)[O-])c2)n(-c2ccccc2)c1N | 15.9% | 15.5% | -35.6% | 2.15% | -16.6% | -16.5%
CC(C)CC(N)C(=O)OCN1C(=O)C2C3C=CC(C2C1=O)C1C2C(=O)N(COC(=O)C(N)CC(C)C)C(=O)C2C31 (stereo unspecified) | 16.1% | 15.6% | 5.05% | 36.5% | -0.05% | 9.7%

Structure (SMILES) | growth inhibition [1] | growth inhibition [2] | growth inhibition [3] | growth inhibition [4] | growth inhibition [5] | growth inhibition [6]
COCCCN1COCC(COc2ccc(Cl)cc2)OC1 (stereo unspecified) | -17.9% | -35% | -32.2% | -23.2% | -36.6% | -27.9%
CCn1c2ccccc2c2cc(N=Nc3cc(N)ccc3N(C)C)ccc21 | -3.35% | -7.85% | -9.1% | -22.3% | -5.05% | -4.6%
Nc1cc(C(F)(F)F)ccc1F | 2.5% | -13.8% | -9% | -5.6% | 6.65% | 27.4%
NS(=O)(=O)c1ccc(Nc2c3ccccc3nc3c(C(=O)NCCO)cccc23)cc1 | 51.8% | -30.2% | -15.9% | -3.1% | -10.6% | -1.9%
Cc1ccc(Cl)cc1N=C=S | -22% | -18.8% | 6% | -4.6% | -38.4% | -11.2%
CC(C)(O)C#Cc1ccccc1 | -0.85% | -8.2% | -0.95% | -24.8% | -9.5% | 11.1%
CC(O)(CCCCCl)c1nc2ccccc2s1 (stereo unspecified) | 20.9% | -8.05% | 25.4% | -0.8% | 11.9% | 17.1%
NNc1ccc(S(=O)(=O)C(F)F)cc1 | 29.9% | -29.2% | 20.6% | 41% | 41.2% | 13.1%
O=C(CP(=O)(c1ccccc1)c1ccccc1)c1cccc(C(=O)CP(=O)(c2ccccc2)c2ccccc2)c1 | -6.35% | -10.1% | -7.05% | -15.7% | -21.1% | -2.4%
CC(C)Oc1cc2c(cc1O)CC[C@@H]1[C@@H]2CC[C@]2(C)[C@@H](O)CC[C@@H]12 | 45.9% | 8.2% | 63.7% | 33% | 56.9% | 44.1%
Nc1ccc2[nH]c(=S)sc2c1 | 11.2% | 16.4% | -7.2% | -1.6% | -0.65% | 3.35%
COc1ccc2c(c1)c(=O)c1c(NCCCN(C)C)ccc3ncn2c31 | 34.6% | -5.35% | 15.8% | -1.7% | -9.6% | 9.3%
CC(C)=NNC(=O)c1n[nH]c(C)c1N=NN(C)C | 12.5% | -23.4% | 6.5% | -0.65% | -9.4% | 20.5%
Cc1cc(Cl)ccc1NC(N)=O | -5.95% | -20.3% | 5.15% | 22.4% | -3.7% | -1.85%
CC(C)c1ccc(NC(=S)NCCO)cc1 | -7.95% | -4% | -21.7% | -9.65% | -4.1% | -10.9%
O=S1(=O)OCCOS(=O)(=O)C1(I)I | 11.7% | -26.2% | -2.35% | 11.4% | -9.7% | 16.2%
Clc1ccc(-n2ncc3c2-c2ccccc2CCC3)cc1 | 31.4% | -6.5% | 3.5% | 4.85% | 48.2% | 34.3%
CN(C)c1ccc(-c2cccc[n+]2C)cc1 | -12.8% | 12.2% | 3.05% | 3.25% | 0.1% | 25.7%
O=C(O)c1ccc(Br)cc1 | 5.1% | -6.05% | 2.8% | -25.2% | 9.8% | 0%
CSc1ncnc2[nH]ncc12 | 4.5% | 20.9% | -30.5% | -20.9% | -0.4% | -62.1%
